Where a name gives a salt, the structure may show the parent alone. Read-outs that look alike come from different tables or passages of the source. Screen size: about 3,300 compounds; about 95 (3%) showed an effect of 50% or more. What follows is part of a selection rich in strong results, with near analogues and random picks from the rest. Peptide text beside a SMILES is read from it.
Test system: HCoV-229E
Set-up: species or system Huh-7; HTS, protection from HCoV-229E induced cell death, luminescent cell viability (CellCounting-Lite 2.0), inhibition rate
Settings: 24 h post infection, 1 h compound pre-incubation, 10 µM, inhibitor

## C=C(C)[C@@H]1CC=C(CO)CC1 [(S)-(−)-Perillyl alcohol]
  229E Inhibition rate: 9.9%

## C[C@H]1CC[C@@H]2[C@@H](C)[C@H]3[C@H](C[C@H]4[C@@H]5CC=C6C[C@@H](O)CC[C@]6(C)[C@H]5CC[C@]34C)N2C1 [Solanidine]
  229E Inhibition rate: 24.2%

## C=C[C@H]1CN2CC[C@H]1C[C@@H]2[C@@H](O)c1ccnc2ccccc12 [Cinchonine]
  229E Inhibition rate: 53.6%

## C=C[C@H]1CN2CC[C@H]1C[C@H]2[C@H](O)c1ccnc2ccccc12 [Cinchonidine]
  229E Inhibition rate: 13.4%

## C=C[C@H]1CN2CC[C@H]1C[C@@H]2[C@@H](O)c1ccnc2ccc(OC)cc12 [Quinidine hydrochloride monohydrate]
229E Inhibition rate, 24 h
  229E Inhibition rate: 48.6%

## CC1(C)CCC[C@](C)([C@H]2CC[C@]3(C)[C@@H]2[C@H](O)C[C@@H]2[C@@]4(C)CC[C@H](O)C(C)(C)[C@@H]4[C@@H](O)C[C@]23C)O1 [Panaxatriol]
  229E Inhibition rate: 15.9%

## CC(C)=CCCC(C)CCO (stereo not drawn) [Citronellol]
  229E Inhibition rate: 12.8%

## CC1(C)CC[C@]2(C(=O)O[C@@H]3O[C@H](CO)[C@@H](O)[C@H](O)[C@H]3O)CC[C@]3(C)C(=CC[C@@H]4[C@@]5(C)CC[C@H](O[C@@H]6O[C@H](C(=O)O)[C@@H](O)[C@H](O[C@@H]7OC[C@@H](O)[C@H](O)[C@H]7O)[C@H]6O)C(C)(C)[C@@H]5CC[C@]43C)[C@@H]2C1 [Momordin IIc]
  229E Inhibition rate: 29.6%

## CC(=O)[C@H]1CC[C@H]2[C@@H]3CC=C4C[C@@H](OS(=O)(=O)O)CC[C@]4(C)[C@H]3CC[C@]12C [Pregnenolone monosulfate (sodium)]
  229E Inhibition rate: 55.9%

## CC(=O)[C@H]1CC[C@H]2[C@@H]3CC=C4C[C@@H](O)CC[C@]4(C)[C@H]3CC[C@]12C [Pregnenolone]
  229E Inhibition rate: 40.7%

## CC(C)CCC[C@@H](C)[C@H]1CC[C@H]2[C@@H]3CC=C4C[C@@H](OS(=O)(=O)O)CC[C@]4(C)[C@H]3CC[C@]12C [Cholesteryl sulfate (sodium)]
  229E Inhibition rate: 7.6%

## CC1(C)C(=O)[C@]2(C)CC[C@H]1C2 [(-)-Fenchone]
  229E Inhibition rate: 23.7%

## C=C1C[C@@]23CC[C@H]4[C@@](C)(CCC[C@@]4(C)C(=O)O[C@@H]4O[C@H](CO)[C@@H](O)[C@H](O[C@@H]5O[C@H](CO)[C@@H](O)[C@H](O)[C@H]5O)[C@H]4O[C@@H]4O[C@H](CO)[C@@H](O)[C@H](O)[C@H]4O)[C@@H]2CC[C@]1(O[C@@H]1O[C@H](CO)[C@@H](O)[C@H](O[C@@H]2O[C@H](CO)[C@@H](O)[C@H](O)[C@H]2O)[C@H]1O[C@@H]1O[C@H](CO)[C@@H](O)[C@H](O)[C@H]1O)C3 [Rebaudioside M]
  229E Inhibition rate: 19.5%

## OC[C@H]1O[C@@](CO)(OC[C@@]2(O[C@H]3O[C@H](CO)[C@@H](O)[C@H](O)[C@H]3O)O[C@H](CO)[C@@H](O)[C@@H]2O)[C@@H](O)[C@@H]1O [1-Kestose]
  229E Inhibition rate: 18.6%

## CC[C@H](C)[C@@H]1NC(=O)[C@@H]2CCCN2C(=O)[C@@H]2CCCN2C(=O)[C@@H]2CCCN2C(=O)[C@H](CC(C)C)NC(=O)CNC(=O)CNC(=O)[C@H](Cc2ccccc2)NC1=O [Heterophyllin B] (cyclo(FGGLPPPI))
  229E Inhibition rate: 12.9%

## O=C(OCc1ccccc1)c1ccccc1O [Benzyl salicylate]
  229E Inhibition rate: 24.5%

## CC(=O)OCc1ccccc1 [Benzyl acetate]
  229E Inhibition rate: 50.3%

## O=C(OCc1ccccc1)c1ccccc1 [Benzyl benzoate]
  229E Inhibition rate: 12.5%

## C[C@H]1O[C@@H](Oc2ccc(COC(=O)CC(O)(CC(=O)OCc3ccc(O[C@@H]4O[C@H](CO)[C@@H](O)[C@H](O)[C@H]4O)cc3)C(=O)Oc3ccc(O[C@H]4O[C@H](CO)[C@@H](O)[C@H](O)[C@H]4O)cc3)cc2)[C@H](O)[C@@H](O)[C@@H]1O (stereo partly drawn) [Parishin]
  229E Inhibition rate: 9.7%

## O=C1CC(C(=O)O)c2c1oc(=O)c1cc(O)c(O)c(O)c21 (stereo not drawn) [Brevifolincarboxylic acid]
  229E Inhibition rate: 6.4%

## C[C@H]1[C@H](C)CC[C@]2(C)CC[C@]3(C)C(=CC[C@@H]4[C@@]5(C)CC[C@@H](O)[C@](C)(C(=O)O)[C@@H]5CC[C@]43C)[C@H]12 [β-Boswellic acid]
  229E Inhibition rate: 22.5%

## CCCCCCCCCCCCCCCCCC(=O)OC [Methyl stearate]
  229E Inhibition rate: 17.9%

## CCCCCCCCCCCCCCCCCCCCCCCC(=O)OC [Methyl tetracosanoate]
  229E Inhibition rate: 11.5%

## CCCCCCCCCCC(=O)OC [Methyl undecanoate]
  229E Inhibition rate: 56.2%

## C=C1C[C@@]23CC[C@H]4[C@@](C)(CCC[C@@]4(C)C(=O)O)[C@@H]2CC[C@]1(O[C@@H]1O[C@H](CO)[C@@H](O)[C@H](O[C@@H]2O[C@H](CO)[C@@H](O)[C@H](O)[C@H]2O)[C@H]1O[C@@H]1O[C@H](CO)[C@@H](O)[C@H](O)[C@H]1O)C3 [Rebaudioside B]
  229E Inhibition rate: 36.9%

## COc1cc(/C=C/C=O)ccc1O [Coniferaldehyde]
  229E Inhibition rate: 38.5%

## Nc1ncnc2c1ncn2[C@H]1C[C@H](O)[C@@H](CO)O1 [2'-Deoxyadenosine monohydrate]
229E Inhibition rate, 24 h
  229E Inhibition rate: 8.6%

## Nc1ncnc2c1ncn2[C@@H]1O[C@H](CO)C[C@H]1O [Cordycepin]
  229E Inhibition rate: 15.3%

## Nc1ncnc2c1ncn2[C@@H]1C[C@H](CO)[C@@H](O)[C@H]1O [Aristeromycin]
  229E Inhibition rate: 57.5%

## O=C(/C=C/c1ccccc1)c1ccccc1 [trans-Chalcone]
229E Inhibition rate, 24 h
  229E Inhibition rate: 5.4%

## O=C1C[C@@](O)(C(=O)O)[C@@H](C(=O)O)O1 [(-)-Hydroxycitric acid lactone]
  229E Inhibition rate: 7.8%

## O=C(O)CCCC(O)C(=O)O (stereo not drawn) [2-Hydroxyadipic acid]
  229E Inhibition rate: 14.9%

## C[S@@+]([O-])CCCCN=C=S [(R)-sulforaphane]
  229E Inhibition rate: 54%

## C=C1C(=O)[C@@]23[C@H](O)C[C@@H]4C(C)(C)CC[C@H](O)[C@@]4(CO)[C@@H]2CC[C@@H]1[C@H]3O [Kamebakaurin]
  229E Inhibition rate: 0%

## C=C1C(=O)[C@@]23[C@@H]4OC5O[C@@]2(O)[C@@H](O)[C@@H]2C(C)(C)CC[C@@H](O)[C@]52[C@@H]3CC[C@@H]14 [ponicidin]
  229E Inhibition rate: 95.6%

## C=C1C(=O)[C@]23[C@H](O)[C@H]1CC[C@H]2[C@@]12CO[C@]3(O)[C@@H](O)[C@@H]1C(C)(C)CC[C@@H]2O [Oridonin]
  229E Inhibition rate: 0%

Source: publication PMC12431657, “Discovery and mechanistic insights of dibenzoylmethane as a broad spectrum inhibitor of coronavirus” (PLOS Pathogens, 2025)
